Source: PubChem BioAssay (National Center for Advancing Translational Sciences (NCATS))
Hits are enriched below; roughly 12% of the tested compounds scored in any of these assays.
Pf growth 96h – P. falciparum growth inhibition at 96 hour, primary screen for plastid delayed-death inhibitors; 6.9% of 320,000 active; Potency, µM (top dose mostly 28.7 µM), for the others: at the highest dose activity change, negative = inhibition, usual class: inhibitors; P. falciparum luciferase reporter growth, 96 h; further: on the % scale 0 is the no-effect control and ±100 the full control effect
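Cell-based qHTS: luciferase-tagged P. falciparum in erythrocytes (2% hematocrit, 0.05% parasitemia final) incubated with compounds for 96 hours, 37 C, 5% CO2; luciferase detection reagent then added and luminescence measured.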
AmpC inh detg – AmpC beta-lactamase inhibition with detergent present. P00811. 0.041% of 370,000 active. AID 485294. AmpC hydrolysis of nitrocefin, absorbance 480 nm, 0.01% Triton. Potency, µM (series often up to 114 µM), for inactives: top-dose activity change, negative = inhibition, hits mostly inhibitors;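 further: 0% = no-compound wells and -100% = no-enzyme wells; nearly all actives have a fitted effect of over 25% in size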
Target sequence (P00811 whole entry, looked up): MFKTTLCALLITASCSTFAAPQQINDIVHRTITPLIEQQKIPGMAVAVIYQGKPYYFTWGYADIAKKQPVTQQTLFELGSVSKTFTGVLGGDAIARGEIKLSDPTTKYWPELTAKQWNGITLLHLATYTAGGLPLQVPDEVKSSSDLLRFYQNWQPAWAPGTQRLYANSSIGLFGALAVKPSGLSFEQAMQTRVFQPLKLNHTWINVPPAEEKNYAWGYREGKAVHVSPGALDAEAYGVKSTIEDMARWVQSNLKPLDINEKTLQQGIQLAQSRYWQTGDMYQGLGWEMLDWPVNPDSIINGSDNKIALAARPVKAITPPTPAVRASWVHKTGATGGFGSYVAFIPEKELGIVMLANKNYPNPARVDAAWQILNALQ
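AmpC (5.3 nM in the dispensed reagent) in 20 mM phosphate pH 7.0 with 0.01% (detergent screen) or 0.0001% Triton X-100 was preincubated with compounds for 15 min at room temperature. Nitrocefin was then added from an 800 uM solution, and hydrolysis was followed at 480 nm.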
Sm TGR block – S. mansoni TGR enzyme inhibition; Q962Y6; purified TGR, DTNB reduction, TNB absorbance 405 nm; Potency, µM (top dose mostly 114 µM), inactives show at the top dose activity change, negative = inhibition, usual class: inhibitors; AID 485364; 3% of 360,000 active; further: on the % scale 0 is the no-effect control and ±100 the full control effect; nearly all actives have a fitted effect of over 60% in size
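Kinetic colorimetric format: TGR-catalysed, NADPH-driven DTNB reduction monitored via TNB absorbance. Enzyme dispensed at 20 nM; compound exposure 15 min at room temperature before reaction start.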
AmpC inh no detg – AmpC beta-lactamase inhibition without detergent; AmpC nitrocefin hydrolysis, absorbance 480 nm, 0.0001% Triton; 0.52% of 330,000 active; AID 485341; Potency, µM (titrated, usually from 57.1 µM), for the others: at the top dose activity change, negative = inhibition, actives largely listed as inhibitors;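 further: plate controls were no compound for no effect and no enzyme for full effect; nearly all actives have a fitted effect of over 20% in size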
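AmpC (5.3 nM in the dispensed reagent) in 20 mM phosphate pH 7.0 with 0.01% (detergent screen) or 0.0001% Triton X-100 was preincubated with compounds for 15 min at room temperature. Nitrocefin was then added from an 800 uM solution, and hydrolysis was followed at 480 nm.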
Pf growth 48h – P. falciparum growth inhibition at 48 hours (one generation). P. falciparum luciferase growth in erythrocytes, 48 h. Potency, µM (doses to about 28.7 µM), without a hit: at the highest dose activity change, negative = inhibition, most hits filed as inhibitors. 5.9% of 310,000 active. AID 504832; further: on the % scale 0 is the no-effect control and ±100 the full control effect
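Here the parasites carry a stable luciferase gene and grow inside erythrocytes in Albumax-based RPMI medium with compound for one erythrocytic cycle. Activity is scored as loss of luminescent signal.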
SARS PLpro yeast – inhibitors of SARS-CoV papain-like protease in yeast. Potency, µM (doses to about 32.9 µM), for inactives: at the highest dose activity, positive = growth rescue, most hits filed as activators. 0.19% of 330,000 active. AID 485353. S. cerevisiae expressing SARS-CoV PLpro, growth rescue; calls by dose curve; further: 0% is about no effect; nearly all actives have a fitted effect of over 55% in size
Starred values were filed as active, the others as inactive; ? = inconclusive; · = not tested or not shown; [ ] = another dose, or the depositor's remark. Unless noted, the call rests on the fitted dose curve; in most records, active means well fitted curve in the direction sought with a large enough effect; inconclusive means small, poorly fitted or top-dose-only effect, or another doubt; inactive means no such curve, though single readings can be large; an effect the other way counts as inactive or inconclusive. Potency means the concentration at half of the fitted maximal effect.

SMILES | Pf growth 96h | AmpC inh detg | Sm TGR block | AmpC inh no detg | Pf growth 48h | SARS PLpro yeast
COC(=O)c1cc(OC)c(OC)cc1NC(=O)CN1CCCCC1 | 7% | -4% | -2% | -25% | -3% | 5%
Nc1ccc(N)c(C(=O)O)c1 | · | -7% | 18µM* | -48% | · | -1%
COc1ccccc1C(=O)NCCC(=O)Nc1ccc(S(=O)(=O)N2C(C)CCCC2C)cc1 (configuration not stated) | ? | -6% | -7% | 31% | 15µM* | 1%
CCOC(=O)C1=C(O)/C(=C\c2cc(C)n(-c3ccccc3F)c2C)N=C1C | ? | ? | 25µM* | -22% | ? | 2%
CCOC(=O)NC(=O)/C(C#N)=N\Nc1cccc(Cl)c1 | ? | -2% | 2% | -32% | -2% | -3%
CCc1cc(C(=O)NCC(c2ccc(OC)cc2)N2CCOCC2)sc1C (configuration not stated) | -1% | -15% | -5% | 40% | 0% | 1%
COc1ccc(C(=O)O)cc1NC(=S)NC(=O)/C=C/c1ccc(C(C)C)cc1 | -9% | -4% | ? | -59% | 12%[0.00184 µM] | 0%
CCc1ccccc1N1CSC2=C(C#N)C(c3cc(OC)c(OC)cc3OC)CC(=O)N2C1 (configuration not stated) | 68% | -2% | 6.3µM* | 17% | 13µM* | -1%
COC(=O)/C(C#N)=C/c1c(Oc2cccc(C)c2C)nc2ccccn2c1=O | 8% | 4% | -16% | -18% | 12% | 0%
COc1ccc(S(=O)(=O)N2CCN(C)CC2)cc1C | ? | ? | -20% | -12% | · | -6%
O=C(CSc1nc2ccccc2c(=O)n1-c1ccc(F)c(Cl)c1)Nc1cccc(S(=O)(=O)N2CCOCC2)c1 | 4.1µM* | -2% | -2% | -23% | ? | 3%
CCOc1ccc(C(C)NC(=O)Cc2ccccc2F)cc1OCC (configuration not stated) | 1.3µM* | 1% | 0% | -8% | ? | -8%
Cc1ccc2cc(C#N)c(SCc3nnc(-c4ccccc4[N+](=O)[O-])o3)nc2c1 | -6% | -11% | 1% | -7% | 11% | 27%
COc1cc(C(=O)OCC(=O)N(C)Cc2ccccc2)cc(OC)c1OC | ? | ? | 5% | -3% | ? | 15%
COc1cc2c(C(=O)N3CCN(C)CC3)c(C)n(-c3ccccc3)c2cc1Br | 1.5µM* | -2% | 15% | 244% | 4.7µM* | 1%
CC(=O)N1CCCc2cc(S(=O)(=O)N(C)CC(=O)Nc3ccc(C(C)C)cc3)ccc21 | · | 3% | 6% | · | · | ·
O=C1CCc2cc(S(=O)(=O)Nc3ccccc3F)ccc2N1 | -2% | 2% | 2% | -7% | 7% | 8%
CC(=O)N(CCC(c1ccco1)C(C)C)Cc1ccc(OC(C)C)cc1 (configuration not stated) | ? | 4% | ? | 129% | ? | 1%
CCOc1ccc(-c2nnc(SCC(=O)Nc3ccc(C)cc3C)o2)cc1 | · | -6% | -5% | · | · | ·
C=Cn1cc[n+](CC(=O)c2ccc(Br)cc2)c1 | 6.6µM* | 0% | -13% | -1% | ? | -2%
O=C(Nc1cccc(Cl)c1Cl)c1cc(S(=O)(=O)N2CCCCC2)ccc1F | · | -4% | -5% | · | · | ·
Cc1cc(Cl)ccc1NC(=O)CN1C(=O)C(=O)c2ccccc21 | · | 22% | -3% | · | · | ·
Cc1csc(SCC(=O)Nc2sccc2C(N)=O)n1 | 270% | -14% | -8% | -38% | 294% | 0%
COc1ccc(-n2c(O)c(C=NCc3ccc4c(c3)OCO4)c(=O)[nH]c2=O)cc1 | 16% | -3% | 14µM* | -19% | -2% | -1%
CCCc1ccc(/C=C2\C(=O)c3ccccc3C(O)=C2C(=O)OCC)cc1 | ? | ? | 8.9µM* | 18µM* | 4.7µM* | -28%
SMILES | Pf growth 96h | AmpC inh detg | Sm TGR block | AmpC inh no detg | Pf growth 48h | SARS PLpro yeast
Nc1cc(C(F)(F)F)ccc1C(=O)O | 19% | ? | 0% | -20% | 0% | -14%
Cc1c(Cl)cccc1NC(=S)NCCc1ccc(C(F)(F)F)cc1 | 13µM* | -8% | 1% | -46% | 6.6µM* | -24%
Cc1ccc(Cn2cccc2/C=C2/C(=N)N3C=CSC3=NC2=O)cc1 | 6.6µM* | -11% | -7% | -29% | 2% | ?
O=C(CCNC(=O)c1ccccc1Cl)Nc1cccc(S(=O)(=O)N2CCOCC2)c1 | 1% | -4% | -9% | -22% | ? | -5%
C#CCOC(=O)/C(=C/C=C/c1ccccc1)NC(=O)c1ccccc1 | 25% | 6% | 2% | -20% | 10% | 13%
CSCc1ccc(C(=O)N2CCCC(Nc3ccc4c(c3)OCCO4)C2)o1 (configuration not stated) | 50% | ? | 28µM* | -9% | -18% | 6%
CCOc1ccc(S(=O)(=O)NN=C2CCN(C(C)=O)CC2)cc1 | 1% | -7% | 0% | -28% | 13% | -2%
COc1ccc(-n2c3c(cc(C#N)c2=O)C(=O)CCC3)cc1 | 33% | -9% | 0% | -8% | -3% | -5%
O=c1cc(CN2CCN(c3ccccc3F)CC2)c2cc(O)c(-c3ccccc3)cc2o1 | 2.3µM* | -13% | -7% | -52% | 2.6µM* | -4%
CCOC(=O)c1c(NC(C)=O)sc2c(OCC(O)CN(CC)CC)c(Br)ccc12 (configuration not stated) | 7.4µM* | -2% | -32% | 4% | -21% | 0%
O=C(C[n+]1cc(Br)cc(Br)c1)c1cccc([N+](=O)[O-])c1 | ? | 4% | 10µM* | 12% | ? | 0%
CC[n+]1ccc(C)c2cc(S(=O)C(F)(F)F)ccc21 (configuration not stated) | ? | -6% | -1% | -3% | 3.7µM* | -3%
Cc1ccccc1CNC(=O)c1ccc(CN2CC(=O)N3CCCCC3C2=O)cc1 (configuration not stated) | · | -1% | -5% | · | · | ·
COC(=O)Cc1cc(=O)[nH]c(/N=C(\N)Nc2cccc(C)c2)n1 | 12µM* | 9% | 12% | -16% | 19% | 0%
